Experimental data taken from PubChem BioAssay (NCI).
This is part of a sample that, as a whole, favours compounds with a hit. Of some 83,000 tested, about 20% had one in any assay.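 Interpretation: 100, growth as untreated; towards 0, rising growth inhibition; 0, no net growth; 0 to -100, cell death. Compounds scoring below 10 were considered active.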 Values without a mark were called inactive. Active and inactive are the calls of the source.

Key:
Assay in all cases: NCI-60 one-dose screen, 48 h (100 = growth as untreated, 0 = no growth, -100 = all killed)
Settings in all cases: 10 µM unless noted
[1] = tested on: T-47D breast
[2] = tested on: BT-549 breast
[3] = tested on: MDA-MB-435 melanoma
[4] = tested on: SW-620 colon
[5] = tested on: MCF7 breast
[6] = tested on: HCT-116 colon
[7] = tested on: HCC-2998 colon
[8] = tested on: KM12 colon

SMILES	growth [1]	growth [2]	growth [3]	growth [4]	growth [5]	growth [6]	growth [7]	growth [8]
Nc1nc(-c2cccc([N+](=O)[O-])c2)c(N=Nc2ccccc2[N+](=O)[O-])s1	42.3%	34.4%	67.7%	6.99% (active)	82.2%	-13.8% (active)	84.9%	54.2%
CS(=O)(=O)c1nccc(-c2c(-c3ccc(F)c(OCc4ccc(F)cc4)c3)nc3sccn23)n1	-18.7% (active)	69.8%	97.3%	88.2%	-6.26% (active)	90.2%	-63.6% (active)	41.5%
O=C1Nc2cc(OC(F)(F)F)ccc2Oc2ccc(-c3ccnc(N4CCNCC4)c3)cc21	-61.9% (active)	-4.26% (active)	-95.7% (active)	-91.8% (active)	-55.7% (active)	-91.4% (active)	-76.8% (active)	-10.6% (active)
CC[C@]12C=CCN3CC[C@]4(C(=C(C(=O)OC)C1)Nc1cc5c(cc14)[C@@H]1[C@H](O5)[C@@H](O)[C@@]4(CC)CC(C(=O)OC)=C5Nc6cc(OC)ccc6[C@@]56CCN1[C@@H]46)[C@@H]32	9.28% (active)	37.8%	-12.5% (active)	3.27% (active)	6.01% (active)	-87.2% (active)	-58.7% (active)	9.56% (active)
CNC(=O)c1cc(N2CCc3cc(NC(=O)Nc4ccc(Cl)c(Cl)c4)ccc32)ccn1	63.4%	77%	84.2%	114%	63.3%	92.7%	98%	30.4%
Cc1cc(NS(=O)(=O)c2ccc(-c3cnc(C4CC4)o3)cc2)ccc1I	32.5%	36%	3.85% (active)	25.5%	25.4%	28.3%	63.8%	27.4%
O=C(CSc1nnc(-c2ccc(Cl)cc2)n1-c1ccccc1)Nc1ccc(F)cc1	80.4%	93.2%	92.9%	82.3%	81.6%	46%	100%	82.4%
CS(=O)(=O)c1ccc(-c2nn(-c3ccccc3)cc2/C=C/C(=O)c2ccc(Br)cc2)cc1	87.8%	105%	95.3%	86.9%	50.2%	73.2%	105%	80%
C=C(C)C(=O)O[C@H]1C[C@@]2(C)OC(=CC2=O)[C@H](C)[C@H](O)[C@H]2OC(=O)C(=C)[C@@H]21	22.2%	68.9%	76.3%	17.3%	22.1%	33.4%	114%	84.1%
O=C1c2c(c3c4cccnc4[nH]c3c3ccc4ccccc4c23)C(=O)N1CCN1CCNCC1	99.2%	102%	89.9%	55.9%	27.8%	36.6%	81.8%	73.6%
Fc1ccc(-c2cc3nc(C(Cl)Cl)nc(-c4cccs4)n3n2)cc1	25.2%	92%	14.3%	2.69% (active)	3.99% (active)	-2.24% (active)	-61.5% (active)	-30.5% (active)
CS(=O)(=O)c1nccc(-c2c(-c3ccc(F)c(OCCc4ccccc4)c3)nc3sccn23)n1	-4.49% (active)	104%	104%	103%	4.77% (active)	92.5%	-46.4% (active)	77.5%
C#CCOc1ccccc1C(Nc1ccccc1)c1nnnn1C1CCCCC1 (configuration not stated)	93%	109%	101%	104%	94.3%	84.3%	106%	94.6%
Cc1csc(Nc2cccc(Nc3nc(C)cs3)c2)n1	36.1%	73.7%	82.1%	88.6%	73.3%	56.5%	90.3%	87.8%
Oc1ccc(CSc2nnc(-c3ccc(Br)cc3)n2-c2ccccc2)c2cccnc12	48.1%	40.3%	19.5%	26.6%	11%	21.7%	44.9%	26.3%
O=c1c2ccccc2nc(COc2ccccc2)n1/N=C/C=C/c1ccccc1	94.6%	135%	99.8%	91.5%	83.8%	96.5%	101%	111%
COc1ccc(C2CC(c3ccc(Nc4nc(NCCO)nc(Nc5ccc(Cl)cc5)n4)cc3)=Nc3c(N)nc(N)nc3N2)cc1 (configuration not stated)	72.1%	77.5%	74.9%	41.2%	-71.8% (active)	-80.3% (active)	93.5%	55.4%
COc1ccccc1N1CCN(C2=NN=C(c3cccc(Cl)c3)c3ccccc3C2)CC1	52.5%	50.5%	-3.46% (active)	20.9%	17.4%	7.98% (active)	8.13% (active)	6.16% (active)
COc1ccc2c(ccn2C(=O)N2c3ccccc3Sc3ccccc32)c1	23%	34.3%	-18.9% (active)	16.8%	29.6%	31.6%	48.9%	24.2%
Cc1ccc(Cc2cnc(NC(=O)/C(C#N)=C/c3ccc(-c4ccc(Cl)cc4)o3)s2)cc1	64.7%	96.7%	94.4%	93.9%	81.8%	88.9%	103%	90.4%
COc1ccc2oc3c4[nH]c5ccccc5c4c4c(c3c2c1)C(=O)N(O)C4=O	97.7%	104%	106%	92.1%	90.3%	104%	101%	101%
COc1ccc(NC(=O)Cn2cc(CN3C(=O)c4ccc([N+](=O)[O-])cc4C3=O)nn2)cc1	95.5%	111%	110%	97.5%	91.3%	109%	102%	106%
CC[C@@](C)(NC(=O)C(C)(C)NC(=O)[C@@H](NC(=O)[C@@H]1CCCN1C(=O)C(C)(C)NC(=O)[C@H](CC(C)C)NC(=O)CNC(=O)C(C)(C)NC(=O)[C@@H](NC(=O)C(C)(C)NC(=O)[C@H](CCC(N)=O)NC(=O)[C@H](C)NC(=O)C(C)(C)NC(=O)[C@H](C)NC(=O)C(C)(C)NC(=O)[C@@H]1CCCN1C(=O)C(C)(C)NC(C)=O)C(C)C)C(C)C)C(=O)N[C@@H](CCC(N)=O)C(=O)N[C@@H](CCC(N)=O)C(=O)N[C@H](CO)Cc1ccccc1	0.666% [4.25 µM] (active)	-50.2% [4.25 µM] (active)	4.98% [4.25 µM] (active)	54.9% [4.25 µM]	9.62% [4.25 µM] (active)	27.8% [4.25 µM]	29.3% [4.25 µM]	29.5% [4.25 µM]
COc1ccc(-c2nnc(SCc3ccc(O)c4ncccc34)n2-c2ccccc2)cc1	18.9%	19.7%	14.3%	12.7%	5.08% (active)	7.39% (active)	31.9%	15.6%
O=C1CC2(CCOCC2)Oc2ncccc21	70.6%	105%	81.2%	-54.6% (active)	12.7%	29%	25.1%	12.1%
Cn1c2ccc(Br)cc2c2c3c(c4c5cc(F)ccc5oc4c21)C(=O)N(O)C3=O	63%	89.4%	101%	54.5%	41.3%	75%	94.6%	92.6%
O=C(NCCCNc1cc(-c2cn(-c3ccccc3)nc2-c2cccc(O)c2)ccn1)Nc1ccc(F)cc1	11.3%	22%	-39.5% (active)	13.5%	10.8%	10.4%	-60.3% (active)	2.62% (active)
CCOC(=O)c1nn(-c2ccccc2)c(=O)c2c(N)c(C#N)c(-c3cccs3)cc12	76.7%	107%	90.3%	79.3%	74.6%	52.8%	78.2%	80.4%
COCCOc1ccc(-c2csc(NC(=O)CN3CCN(CCO)CC3)n2)cc1NS(=O)(=O)c1cccc2c(N(C)C)cccc12	84.5%	96.1%	83%	93.4%	93.6%	10.8%	91.3%	97.4%
